A short description of assay [1]: ATG_CRE_CIS: Attagene CIS-FACTORIAL HepG2 Assay for human cAMP Responsive Element (CRE) binding protein 3 (AID 2282926). Particulars: HepG2 CRE cis-reporter, Attagene multiplexed mRNA; actives raise or lower the signal. An outline of the steps: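 Cells carrying cis-regulated reporter constructs respond through their own endogenous factors. After 24 h treatment, RNA is reverse-transcribed, amplified, labelled and sized by capillary electrophoresis; up- and down-regulation are both scored against vehicle.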

In assay [2] the target is CCAAT/enhancer-binding protein beta (Homo sapiens) (UniProt P17676). Nature of the assay: ATG_C_EBP_CIS: Attagene CIS-FACTORIAL HepG2 Assay for human CCAAT/Enhancer Binding Protein (C/EBP) beta (AID 2282927). The settings on record: HepG2 Attagene cis-factorial transcription factor reporter; actives raise or lower the signal. In short, it runs like this:
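HepG2, transient MRTU transfection, 24 h treatment. RT-PCR plus CE fluorescence; DMSO negative control, bidirectional fit.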

A short description of assay [3]: ATG_DR4_LXR_CIS: Attagene CIS-FACTORIAL HepG2 Assay for human Liver X Receptor (LXR), DR4 submotif (AID 2282929). The settings on record: HepG2 Attagene DR4 cis-reporter, mRNA transcription; actives raise or lower the signal. In short, it runs like this:
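DR4 cis-reporter in HepG2, 24 h exposure. Detection: RT-PCR, 6-FAM labelling, CE fragment analysis. Endpoint fitted bidirectionally, DMSO = baseline.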

Assay [4] in a line: ATG_AP_2_CIS: Attagene CIS-FACTORIAL HepG2 Assay for human Activator Protein 2 (AP-2) (AID 2282932). The settings on record: HepG2 AP-2 cis-reporter, Attagene transcription factor profiling; actives raise or lower the signal. In short, it runs like this:
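Read-out: fluorescent reporter mRNA via RT-PCR and capillary electrophoresis, 24 h post-dose in transiently transfected HepG2. Endogenous factors drive cis-promoter reporters; gain or loss of signal fitted bidirectionally against DMSO.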

Assay [5] is described as follows: ATG_BRE_CIS: Attagene CIS-FACTORIAL HepG2 Assay for human Bone Morphogenetic Protein (BMP) Response Element (BRE) (AID 2282933). The settings on record: HepG2 BMP response element reporter, Attagene transcription factor profiling; actives raise or lower the signal. An outline of the steps: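 Multiplexed cis-reporter assay, HepG2, 24 h exposure. mRNA from reporter units quantified via RT-PCR/CE; DMSO baseline; bidirectional curve fit.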

Assay [6] deals with Transcription factor E2F1 (Homo sapiens) (UniProt Q01094). Nature of the assay: ATG_E2F_CIS: Attagene CIS-FACTORIAL HepG2 Assay for human E2F Transcription Factor 1 (AID 2282935). The settings on record: HepG2 Attagene cis-reporter, E2F reporter RNA transcripts; actives raise or lower the signal. In short, it runs like this:
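Transient MRTU transfection of HepG2; 24 h compound exposure; RNA → oligo(dT) RT → PCR → FAM label → HpaI cut → CE fluorescence. Gain/loss of signal fit against DMSO.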

The nature of assay [7]: ATG_EGR_CIS: Attagene CIS-FACTORIAL HepG2 Assay for human Early Growth Response 1 (EGR1) (AID 2282938). Particulars: HepG2 Attagene CIS-FACTORIAL EGR reporter mRNA; actives raise or lower the signal. An outline of the steps: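 Endpoint derived by bidirectional fitting versus DMSO vehicle. Method: cis-promoter reporter units transfected into HepG2, 24 h dosing, RNA isolation, RT-PCR with 6-FAM primer extension and HpaI digestion, then capillary electrophoresis fluorescence detection.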

The nature of assay [8]: ATG_M_19_CIS: Attagene CIS-FACTORIAL HepG2 Assay for M19 Transcription Factor (Internal Marker) (AID 2282939). The settings on record: HepG2 Attagene CIS-FACTORIAL M19 internal marker reporter; actives raise or lower the signal. An outline of the steps:
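Signals come from fluorescence of labelled reporter-specific PCR fragments resolved by capillary electrophoresis, following 24 h treatment of HepG2 cells transfected with cis-promoter reporter units; activity was fitted in both directions relative to DMSO.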

Assay [9] is described as follows: ATG_Ets_CIS: Attagene CIS-FACTORIAL HepG2 Assay for human Erythroblast Transformation Specific (ETS) (AID 2282941). Particulars: HepG2 ETS cis-reporter transcription, actives raise or lower the signal. In short, it runs like this:
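Multiplexed reporter transcript profiling: HepG2, 24 h treatment, total RNA to cDNA, PCR, 6-FAM labelling, HpaI cut, capillary electrophoresis. Gain- or loss-of-signal fitted against DMSO.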

The target of assay [10] is Hepatocyte nuclear factor 3-beta (Homo sapiens) (UniProt Q9Y261). Kind of assay: ATG_FoxA2_CIS: Attagene CIS-FACTORIAL HepG2 Assay for human Forkhead box A2 (FOXA2) (AID 2282942). The settings on record: HepG2 cis-reporter transcription factor activity, 24 h; actives raise or lower the signal. In short, it runs like this: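 Measured: reporter mRNA induction or loss in HepG2 transiently carrying multiple cis-regulated reporter units, 24 h after dosing. Quantified by RT-PCR plus capillary electrophoresis, normalised to DMSO.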

A short description of assay [11]: ATG_FoxO_CIS: Attagene CIS-FACTORIAL HepG2 Assay for human Forkhead box O (FoxO) (AID 2282943). The settings on record: HepG2 Attagene cis-reporter, FoxO element, mRNA; actives raise or lower the signal. In short, it runs like this:
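Transfected HepG2 reporter cells exposed to test chemical for 24 h; reporter RNA measured by reverse transcription, PCR and fluorescent capillary electrophoresis; curves fitted for increases and decreases against DMSO.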

Assay [12] in a line: ATG_GATA_CIS: Attagene CIS-FACTORIAL HepG2 Assay for human GATA Binding Protein (AID 2282944). The settings on record: HepG2 GATA cis-element reporter, Attagene multiplex mRNA; actives raise or lower the signal. An outline of the steps: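 After transfecting HepG2 cells with multiple cis-regulated reporter units, chemicals are dosed for 24 h; isolated RNA undergoes RT-PCR and fluorescent labeling before capillary electrophoresis, with activity expressed against DMSO.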

Assay [13] can be described thus: ATG_GLI_CIS: Attagene CIS-FACTORIAL HepG2 Assay for human Zinc Finger Protein GLI1 (AID 2282945). Particulars: HepG2, Attagene cis-factorial reporter mRNA, GLI element; actives raise or lower the signal. In short, it runs like this: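 Transiently transfected HepG2 cells report endogenous transcription factor activity via cis-element-driven reporter units. After 24 h compound exposure, reporter mRNA was measured by RT-PCR with capillary electrophoresis; bidirectional fitting against DMSO baseline.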

Assay [14] can be described thus: ATG_M_06_CIS: Attagene CIS-FACTORIAL HepG2 Assay for M06 Transcription Factor (Internal Marker) (AID 2282950). Particulars: HepG2 Attagene CIS-FACTORIAL M06 internal marker reporter; actives raise or lower the signal. An outline of the steps: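 HepG2 liver cells, 24 h exposure. Reporter transcripts from transfected cis-element constructs quantified by RT-PCR/capillary electrophoresis fluorescence. Bidirectional curve fit against DMSO.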

A short description of assay [15]: ATG_MRE_CIS: Attagene CIS-FACTORIAL HepG2 Assay for human Metal Responsive Element (MRE) (AID 2282954). The settings on record: HepG2 MRE cis-reporter transcription, Attagene multiplex; actives raise or lower the signal. An outline of the steps: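 RT-PCR/capillary electrophoresis readout of reporter mRNA, 24 h post-dosing, in HepG2 cells transfected with multiplexed cis-regulated reporter constructs. Gain or loss of signal fitted bidirectionally against DMSO baseline.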

Assay [16] addresses Paired box protein Pax-6 (Homo sapiens) (UniProt P26367). Nature of the assay: ATG_Pax6_CIS: Attagene CIS-FACTORIAL HepG2 Assay for human Paired Box 6 (PAX6) (AID 2282956). Particulars: HepG2 CIS-FACTORIAL PAX6 reporter transcription, RNA readout; actives raise or lower the signal. An outline of the steps:
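Values derive from bidirectional curve fitting of reporter mRNA signal relative to DMSO. HepG2 cells bearing transfected cis-regulated MRTUs were exposed for 24 h; transcripts were read by RT-PCR and capillary electrophoresis.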

Assay [17] in a line: ATG_PXRE_CIS: Attagene CIS-FACTORIAL HepG2 Assay for human Pregnane X Receptor Element (PXRE) (AID 2282957). Particulars: HepG2 Attagene CIS-FACTORIAL PXRE reporter, mRNA; actives raise or lower the signal. In short, it runs like this: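 Endogenous transcription factor activity in HepG2 was gauged through induction of reporter mRNA driven by a cis-regulating promoter element, sampled 24 h post-treatment. Activity was fitted in both directions against DMSO negative control.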

Assay [18] is described as follows: ATG_Sox_CIS: Attagene CIS-FACTORIAL HepG2 Assay for human SRY-box transcription factor (SOX) (AID 2282960). The settings on record: HepG2 Attagene cis-factorial SOX reporter, mRNA; actives raise or lower the signal. In short, it runs like this:
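Gain- or loss-of-signal endpoint, fitted bidirectionally with DMSO as negative control. Based on reporter mRNA from transfected HepG2 cells harvested 24 h post-treatment and quantified via RT-PCR and capillary electrophoresis.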

In assay [19] the target is Transcription factor Sp1 (Homo sapiens) (UniProt P08047). Kind of assay: ATG_Sp1_CIS: Attagene CIS-FACTORIAL HepG2 Assay for human Specificity Protein 1 (Sp1) (AID 2282961). The settings on record: HepG2 Sp1 cis-reporter transcription, actives raise or lower the signal. In short, it runs like this: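 Endpoint reflects endogenous Sp1 transcriptional activity, not an exogenous fusion protein: HepG2 cells with transfected cis-regulated reporters, 24 h dosing, RT-PCR/capillary electrophoresis mRNA read-out, DMSO-normalised bidirectional fit.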

Assay [20] can be described thus: ATG_SREBP_CIS: Attagene CIS-FACTORIAL HepG2 Assay for human Sterol Regulatory Element Binding (SREBP) (AID 2282962). Particulars: HepG2 Attagene cis-factorial SREBP reporter, mRNA; actives raise or lower the signal. In short, it runs like this: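 Values derive from bidirectional curve fitting with DMSO as baseline. The underlying measurement is reporter mRNA from cis-element-regulated units in transiently transfected HepG2, quantified by RT-PCR and capillary electrophoresis after 24 h exposure.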

Active and inactive are the calls of the source. Rule for the calls: active = hit-call score of the fitted dose curve at least 0.9, where 1 is the maximum; inactive = score below 0.9.

Hepatocyte nuclear factor 3-beta (Homo sapiens), sequence (Q9Y261 whole entry, looked up): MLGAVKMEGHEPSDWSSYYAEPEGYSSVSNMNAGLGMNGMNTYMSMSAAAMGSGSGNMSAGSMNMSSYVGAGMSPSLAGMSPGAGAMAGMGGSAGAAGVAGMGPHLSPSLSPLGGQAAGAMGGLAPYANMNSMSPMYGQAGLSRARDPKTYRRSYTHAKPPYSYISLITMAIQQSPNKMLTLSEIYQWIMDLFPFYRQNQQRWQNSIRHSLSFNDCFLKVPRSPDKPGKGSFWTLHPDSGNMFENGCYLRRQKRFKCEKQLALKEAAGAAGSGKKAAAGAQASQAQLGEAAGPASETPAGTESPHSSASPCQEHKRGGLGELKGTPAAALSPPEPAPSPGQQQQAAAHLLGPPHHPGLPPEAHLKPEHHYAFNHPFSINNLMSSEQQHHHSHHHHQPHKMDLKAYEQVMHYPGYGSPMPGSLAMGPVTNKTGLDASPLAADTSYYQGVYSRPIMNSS
Paired box protein Pax-6 (Homo sapiens), sequence (P26367 whole entry, looked up): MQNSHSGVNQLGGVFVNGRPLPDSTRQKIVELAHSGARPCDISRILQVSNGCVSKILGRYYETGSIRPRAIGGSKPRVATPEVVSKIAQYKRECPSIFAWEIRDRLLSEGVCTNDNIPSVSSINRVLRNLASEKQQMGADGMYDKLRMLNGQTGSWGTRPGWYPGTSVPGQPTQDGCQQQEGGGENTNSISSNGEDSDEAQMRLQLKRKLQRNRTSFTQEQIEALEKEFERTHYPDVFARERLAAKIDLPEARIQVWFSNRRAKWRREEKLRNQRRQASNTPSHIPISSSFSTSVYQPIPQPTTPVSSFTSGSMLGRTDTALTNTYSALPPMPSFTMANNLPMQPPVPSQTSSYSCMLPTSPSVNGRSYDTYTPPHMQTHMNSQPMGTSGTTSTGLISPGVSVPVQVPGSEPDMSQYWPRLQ
CCAAT/enhancer-binding protein beta (Homo sapiens), sequence (P17676 whole entry, looked up): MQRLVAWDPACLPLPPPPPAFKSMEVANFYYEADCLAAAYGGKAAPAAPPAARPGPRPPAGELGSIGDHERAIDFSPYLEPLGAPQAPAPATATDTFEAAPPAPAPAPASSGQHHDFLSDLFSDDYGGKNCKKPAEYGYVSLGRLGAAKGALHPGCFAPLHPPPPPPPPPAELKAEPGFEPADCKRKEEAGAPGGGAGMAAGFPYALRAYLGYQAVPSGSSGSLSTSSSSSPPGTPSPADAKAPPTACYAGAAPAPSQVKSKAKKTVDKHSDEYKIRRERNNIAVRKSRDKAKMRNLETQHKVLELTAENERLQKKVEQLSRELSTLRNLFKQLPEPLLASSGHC
Transcription factor Sp1 (Homo sapiens), sequence (P08047 whole entry, looked up, the tested form may be a part): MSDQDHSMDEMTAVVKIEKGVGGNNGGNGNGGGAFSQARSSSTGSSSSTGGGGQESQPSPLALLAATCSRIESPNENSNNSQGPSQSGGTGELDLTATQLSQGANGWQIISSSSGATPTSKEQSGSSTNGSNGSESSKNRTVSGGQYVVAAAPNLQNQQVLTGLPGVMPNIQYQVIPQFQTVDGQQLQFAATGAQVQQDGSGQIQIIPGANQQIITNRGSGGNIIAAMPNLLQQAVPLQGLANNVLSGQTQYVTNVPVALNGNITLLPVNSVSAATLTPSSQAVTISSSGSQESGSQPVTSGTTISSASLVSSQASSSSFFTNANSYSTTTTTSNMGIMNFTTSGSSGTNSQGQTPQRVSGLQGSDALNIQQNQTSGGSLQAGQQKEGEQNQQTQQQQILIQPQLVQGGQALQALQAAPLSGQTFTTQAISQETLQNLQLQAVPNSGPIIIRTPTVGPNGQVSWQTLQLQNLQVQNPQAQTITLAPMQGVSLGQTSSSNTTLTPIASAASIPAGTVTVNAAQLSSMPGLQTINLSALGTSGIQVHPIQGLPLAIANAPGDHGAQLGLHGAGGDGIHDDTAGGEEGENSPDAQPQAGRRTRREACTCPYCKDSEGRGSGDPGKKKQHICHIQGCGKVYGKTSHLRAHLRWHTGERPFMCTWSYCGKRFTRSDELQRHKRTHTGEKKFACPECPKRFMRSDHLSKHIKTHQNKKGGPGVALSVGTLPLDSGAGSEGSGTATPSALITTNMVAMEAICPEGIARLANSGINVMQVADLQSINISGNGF
Transcription factor E2F1 (Homo sapiens), sequence (Q01094 whole entry, looked up): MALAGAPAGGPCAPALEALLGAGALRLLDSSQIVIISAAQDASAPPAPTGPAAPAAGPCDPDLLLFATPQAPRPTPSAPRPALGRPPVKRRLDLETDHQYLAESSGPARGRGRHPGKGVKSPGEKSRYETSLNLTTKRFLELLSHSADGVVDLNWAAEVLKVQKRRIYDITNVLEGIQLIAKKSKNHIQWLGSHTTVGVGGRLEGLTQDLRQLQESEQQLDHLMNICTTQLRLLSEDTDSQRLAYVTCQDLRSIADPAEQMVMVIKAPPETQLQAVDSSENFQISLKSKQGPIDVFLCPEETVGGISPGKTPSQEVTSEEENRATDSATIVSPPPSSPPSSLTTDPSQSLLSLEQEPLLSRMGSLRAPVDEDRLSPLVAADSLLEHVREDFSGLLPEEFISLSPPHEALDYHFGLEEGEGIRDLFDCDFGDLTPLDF

Take `CCC(C)c1cc([N+](=O)[O-])cc([N+](=O)[O-])c1OC(=O)C=C(C)C` (stereo not given): the outcome in assay [1], in assay [3], in assay [4], in [8], in assay [10] and in assay [12] was inactive. Moreover, the result in assay [14] and in assay [20] was inactive. Besides, the concentration at half-maximal activity (AC50) (in general, the concentration at which the activity in the assay is half-maximal) in [2] was 100 µM (active); in [5] it was 8.06 µM (active); in assay [6] it was 151 µM (active); in assay [7], 27.7 µM (active); in assay [9] it was 100 µM (active); in [11], 57.3 µM (active). Also, the AC50 was 24.8 µM (active) in assay [13]; 27.5 µM (active) in assay [15]; 37.1 µM (active) in [16]; 0.787 µM (active) in assay [17]; 53.7 µM (active) in [18]; 26.2 µM (active) in [19].
For the compound `CCC(Br)(CC)C(=O)NC(N)=O`, the compound was called inactive in [1], in assay [2], in assay [3], in assay [4], in assay [5] and in assay [6]. The result in assay [7], in [8], in assay [9], in assay [10], in [11] and in assay [12] was inactive. The outcome in assay [13], in [14], in assay [15], in assay [16], in assay [18] and in [19] was inactive. Besides, the compound was classed as inactive in assay [20]. Further, the AC50 in assay [17] was 48.5 µM (active).
As for `COc1cc(OC)nc(Oc2cccc(Oc3nc(OC)cc(OC)n3)c2C(=O)O)n1`, the outcome in [1], in assay [2], in assay [3], in assay [4], in [5] and in assay [6] was inactive. Further, the outcome in assay [7], in [8], in assay [9], in assay [10], in assay [11] and in assay [12] was inactive. Besides, the compound was called inactive in [13], in assay [14], in [15], in [16], in assay [18] and in assay [19]. Moreover, in assay [20], the outcome was inactive. Moreover, in [17], the AC50 was 56 µM (active).
As to `CCCCCc1cc(O)cc(O)c1`, the result in assay [1], in assay [2], in [4], in [5], in [6] and in assay [8] was inactive. Further, the outcome in assay [9], in assay [10], in assay [11], in assay [12], in assay [13] and in assay [14] was inactive. Besides, the compound was called inactive in assay [18], in assay [19] and in [20]. The AC50 is 154 µM (active) in assay [3]; 100 µM (active) in assay [7]; 100 µM (active) in assay [15]; 146 µM (active) in [16]; 9.47 µM (active) in [17].

Source of the values: PubChem BioAssay (EPA / NIEHS).
